The values below come from PubChem BioAssay (EPA / NIEHS).

Records with an inconclusive call do not appear. The source made the active and inactive calls. The calls were made as follows, unless noted: active = hit-call score of the fitted dose curve at least 0.9, where 1 is the maximum; inactive = score below 0.9.

Assay [1] is described as follows: CCTE_Harrill_HTTr_CellCount_MCF7: CCTE's Cell Proliferation Assessment for the High-Throughput Transcriptomics (HTTr) Platform, Harrill Lab (AID 2284012; active = hit-call score of the fitted dose curve at least 0.9, where 1 is the maximum;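 also: count of Hoechst-stained nuclei per well by high-content imaging in MCF-7 cells; cells exposed to compound for six hours; intended direction is loss of nuclei count meaning fewer cells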). In short, it runs like this:
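Readout: Hoechst nuclear count by high-content imaging. MCF-7, 8-point dilution series, 6 h exposure. Bidirectional fit vs DMSO baseline.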

Assay [2] in a line: CCTE_Shafer_MEA_acute_burst_number: CCTE's Neural Acute Assay for Single-Electrode Bursts, Shafer Lab (AID 2284013). In outline:
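Primary rat cortical neurons on 16-electrode MEA wells, DIV 13 or 15, exposed to compound (0.03-40 uM; ≥3 wells); 40-min recordings at 37 C before and after treatment. Burst count expressed as percent change from baseline, DMSO as negative control.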

A short description of assay [3]: CCTE_Shafer_MEA_acute_burst_duration_mean: CCTE's Neural Acute Assay for Mean Burst Duration, Shafer Lab (AID 2284014).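 Also: hits are decreases in mean burst duration relative to DMSO controls.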 In outline: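 Mean burst duration was compared between a 40 min baseline and a 40 min recording in the presence of compound (0.03-40 uM, 37 C), giving percent change per well. Cultures were rat cortical neurons at DIV 13 or 15; wells needed ≥10 active electrodes.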

A short description of assay [4]: CCTE_Shafer_MEA_acute_per_burst_spike_number_mean: CCTE's Neural Acute Assay for Average Number of Spikes Per Burst, Shafer Lab (AID 2284015).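 Also: hits are decreases in mean spikes per burst versus baseline.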 In short, it runs like this:
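Read-out: percent change in mean spikes per burst, each well's post-exposure 40-min recording versus its own 40-min baseline. Rat cortical cultures, DIV 13 or 15, compounds 0.03-40 uM; DMSO is negative control, loss-of-signal fitting.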

Assay [5] can be described thus: CCTE_Shafer_MEA_acute_interburst_interval_mean: CCTE's Neural Acute Assay for Mean Interburst Interval, Shafer Lab (AID 2284016).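 Also: percent change of mean interburst interval versus each well's own pre-dose baseline; curves fitted for decrease in interburst interval relative to DMSO.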 The method, then:
CCTE_Shafer_MEA_acute assay is conducted using Axion Biosystems 48 well microelectrode array (MEA) plates and Maestro recording system. Each well of the MEA plate contains a grid of 16 microelectrodes embedded in the culture surface. Electrically active cells, such as neurons, can be cultured over the electrodes, and electrical activity in these cells can be recorded extracellularly. The spontaneous firing of neurons is captured from each electrode on a microsecond timescale providing both temporally and spatially precise data. […] The CCTE_Shafer_MEA_acute assay uses primary cultures of rat cortical neurons. […] The recordings before and after chemical treatment are used to calculate a percent change in the mean inter-burst interval in each well.Data from the assay component CCTE_Shafer_MEA_acute_interburst_interval_mean was analyzed into 1 assay endpoint. This assay endpoint, CCTE_Shafer_MEA_acute_interburst_interval_mean, was analyzed in the negative analysis fitting direction relative to DMSO as the negative control and baseline of activity. […]
Spontaneous activity in the cortical cultures was recorded using an Axion Biosystems Maestro 768 channel amplifier and Axion Integrated Studios (AxIS) v1.8 (or later) software. […] Any electrodes with rms noise levels greater than 5 uV were grounded (e.g., no data were recorded). […]

The nature of assay [6]: CCTE_Shafer_MEA_acute_burst_percentage_mean: CCTE's Neural Acute Assay for Percentage of Spikes in a Burst, Shafer Lab (AID 2284017). In outline: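 Rat cortical cultures, DIV 13/15, 37 C. Spikes detected at 8x rms noise (300-5000 Hz band-pass). Burst spikes/total spikes averaged across electrodes per well; % change post- vs pre-treatment (40 min each), loss-of-signal fit vs DMSO.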

Assay [7] can be described thus: CCTE_Shafer_MEA_acute_burst_percentage_std: CCTE's Neural Acute Assay for Standard Deviation of Burst Percentage, Shafer Lab (AID 2284018).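 Also: fitted in the negative direction so actives lower burst percentage SD.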 In outline:
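Value is percent change from baseline in the across-electrode SD of spikes-in-bursts percentage, wells with >/= 10 active electrodes. Acute 40-min exposure to 0.03-40 uM on DIV 13 or 15 rat cortical cultures, recorded at 37 C after 40-min baseline.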

Assay [8] is described as follows: CCTE_Shafer_MEA_acute_per_network_burst_spike_number_mean: CCTE's Neural Acute Assay for Average Number of Spikes in a Network Burst, Shafer Lab (AID 2284019). In short, it runs like this:
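Percent change from baseline in mean spikes per network burst, spikes detected at 8x rms noise. Each compound at 0.03-40 uM in at least three wells of rat cortical cultures, recorded 40 min before and 40 min during exposure.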

Assay [9] is described as follows: CCTE_Shafer_MEA_acute_per_network_burst_spike_number_std: CCTE's Neural Acute Assay for Standard Deviation of Number of Spikes in a Network Burst, Shafer Lab (AID 2284020).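 Also: fitted for decrease in spike-number SD versus DMSO so actives lower it.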 In short, it runs like this: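 Endpoint: percent change from 40 min baseline in standard deviation of spikes per network burst, after 40 min compound exposure (0.03-40 uM, 37 C). Cortical rat neurons on MEA at DIV 13 or 15; spikes detected at 8x rms noise, 300-5000 Hz band-pass.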

A short description of assay [10]: CCTE_Shafer_MEA_acute_per_network_burst_electrodes_number_mean: CCTE's Neural Acute Assay for Mean Number of Electrodes in a Network Burst, Shafer Lab (AID 2284021).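 Also: curves fitted for decreases only so hits reduce electrodes per burst.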 In short, it runs like this:
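Percent change from baseline was computed as mean electrode count per network burst, comparing 40 min recordings before and during compound (0.03-40 uM) exposure. Cultures were rat cortical neurons at DIV 13 or 15, recorded on MEAs at 37 C with an adaptive 8x rms threshold.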

On to `CC(Cc1ccc(O)c(O)c1)C(C)Cc1ccc(O)c(O)c1` (stereo unspecified), for which the result in assay [1] was inactive.

Consider `CCCCCCCOC(=O)c1ccccc1C(=O)OCCCCCCC`, for which the result in [1] was inactive.

As to `OC[C@@H](O)[C@@H](O)[C@H](O)[C@@H](O)CO`, the outcome in assay [1] was inactive.

For `CCCCCCOC(=O)c1ccccc1O`, the result in [2], in assay [3], in assay [4], in [5], in [6] and in assay [7] was inactive. Moreover, the molecule was called inactive in [8], in [9] and in [10].

Turning to `CC(CCl)OP(=O)(OC(C)CCl)OC(C)CCl` (stereo unspecified), in assay [1], the result was inactive.

Consider `CNC(=S)NC`, for which the call in assay [1] was inactive.

For `C#C[C@]1(O)CC[C@H]2[C@@H]3CCc4cc(OC)ccc4[C@H]3CC[C@@]21C`, in assay [1], the molecule was called inactive.

In the case of `CCN(Cc1cccc(S(=O)(=O)O)c1)c1ccc(C(=C2C=CC(=[N+](CC)Cc3cccc(S(=O)(=O)O)c3)C=C2)c2ccc(O)cc2S(=O)(=O)[O-])cc1`, in [1], the result was inactive.

For `CCCCC(CC)COP(=O)(O)OCC(CC)CCCC` (stereo unspecified), the AC50 in [2] was 3 nM (active). Further, the molecule was called inactive in [3], in assay [4], in [5], in assay [6], in [7] and in [8]. For the same molecule, the outcome in assay [9] and in assay [10] was inactive.

As to `Nc1ccc(S(=O)(=O)Nc2nccs2)cc1`, the call in [1] was inactive.
